Source: PubChem
GLP1R ag = qHTS of GLP-1 Receptor Agonists | HEK293 GLP-1R CRE-luciferase, luminescence, 4-6 h; cells express a hypersensitive GLP-1R form | Potency, µM (highest dose often 45.6 µM), inactives show top-dose activation, actives largely listed as activators | hit rate 0.007% among 380,000; note: % of control where 0% means no effect
Target sequence (P43220 whole entry, looked up): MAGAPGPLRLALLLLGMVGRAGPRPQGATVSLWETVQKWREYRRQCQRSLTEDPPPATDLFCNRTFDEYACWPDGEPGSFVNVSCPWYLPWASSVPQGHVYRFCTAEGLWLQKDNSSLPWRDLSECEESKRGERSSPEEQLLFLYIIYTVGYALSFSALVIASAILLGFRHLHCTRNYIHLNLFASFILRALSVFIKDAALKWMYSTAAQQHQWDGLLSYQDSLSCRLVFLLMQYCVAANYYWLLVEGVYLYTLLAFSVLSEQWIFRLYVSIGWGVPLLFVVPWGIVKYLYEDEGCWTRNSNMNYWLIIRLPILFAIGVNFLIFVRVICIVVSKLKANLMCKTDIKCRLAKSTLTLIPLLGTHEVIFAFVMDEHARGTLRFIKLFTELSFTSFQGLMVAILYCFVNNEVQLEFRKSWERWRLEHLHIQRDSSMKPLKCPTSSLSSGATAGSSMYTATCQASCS
PTHR1 agonist = qHTS for PTHR1 Agonists: Primary Screen. HEK293 GP2 PTHR1 cells, GloSensor cAMP luminescence, 1 h. Potency, µM (titrated, usually from 115 µM), without a hit: at the highest dose activation, usual class: activators. hit rate 0.075% among 410,000. AID 743266, 2014; note: nearly all actives have a fitted effect of over 55% in size
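HEK-293-derived GP2 cells expressing PTHR1 and a GloSensor cAMP reporter, 3,000/well, plated overnight, given luciferin plus IBMX (each 0.5 mM as added) for 1 h at 37 °C, then compound for 1 h at 37 °C. Luminescence was read after 15 min at room temperature.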
GLP-1R inv ag = qHTS of GLP-1 Receptor Inverse Agonists (Inhibition Mode). AID 624417, 2012. Glucagon-like peptide 1 receptor (Homo sapiens), P43220. hit rate 1.6% among 410,000. Potency, µM (doses to about 38.3 µM), for the others: at the highest dose activity change, negative = inhibition, actives largely listed as inhibitors. HEK293 GLP-1R CRE-luciferase, luminescence, 24 h; GLP-1R form is constitutively active; note: % is set by controls: 0 for no effect and ±100 for the full control effect; nearly all actives have a fitted effect of over 55% in size
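Using stably transfected HEK293 (constitutively active GLP-1R, cAMP-luciferase reporter), compounds were incubated 24 hr and luciferase measured by luminescence.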
HEK293 tox = qHTS of GLP-1 Receptor Inverse Agonists: Cytotox Screen; Potency, µM (series often up to 38.3 µM), inactives show at the top dose activity change, negative = inhibition, usual class: inhibitors; HEK293 cAMP-luciferase reporter cells, luminescence, 24 h; hit rate 0.13% among 410,000;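 note: loss of luciferase light is scored as toxicity; % is set by controls: 0 for no effect and ±100 for the full control effect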
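A 23 nL compound transfer followed 12 hours of cell culture at 37 deg C; exposure then lasted 24 hr. Luciferase assay detection reagent was dispensed and plates read for luminescence after a 12 min room-temperature wait.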
* hit, by the source's call; [ ] = dose if it differs, or a comment. Most compounds without a hit are left out; they make up all but 1.7% or so of the library. Calls come from the whole dose curve; as a rule, active = well fitted curve in the direction sought with a large enough effect; inconclusive = small, poorly fitted or top-dose-only effect, or another doubt; inactive = no such curve, though single readings can be large; an effect the other way counts as inactive or inconclusive. Potency is the fitted concentration of half-maximal effect.

How did O=C(c1ccc2c(c1)OCCO2)N(Cc1cccnc1)c1nc2c(Cl)cccc2s1 do in these assays?
PTHR1 agonist: -14%; GLP-1R inv ag: inconclusive; HEK293 tox: 3%

Results for Cc1ccccc1NC(=O)Cc1nc(COC(=O)Cc2c(F)cccc2Cl)cs1 ?
GLP1R ag: 21%; PTHR1 agonist: -20%; GLP-1R inv ag: inconclusive; HEK293 tox: 5%

How did O=C(Nc1ccccc1)C1=C[C@H](c2csc3ccccc23)C[C@H](OCc2ccc(CO)cc2)O1 do in these assays?
GLP1R ag: -9%; PTHR1 agonist: inactive; GLP-1R inv ag: 10µM*; HEK293 tox: -17%

How did CC(C)CNC(=S)Nc1ccc(Oc2ccccc2)cc1 do in these assays?
GLP1R ag: 7%; PTHR1 agonist: -37%; GLP-1R inv ag: 11µM*; HEK293 tox: inconclusive

Results for O=C(Cc1c(F)c(F)c(F)c(F)c1F)Nc1nc(-c2ccccc2)cs1 ?
GLP1R ag: -2%; PTHR1 agonist: -95%; GLP-1R inv ag: 7.1µM*; HEK293 tox: inconclusive

Results for COc1ccc(CN2CCN(CCc3ccccc3)C(CCO)C2)c(O)c1 (configuration not stated) ?
GLP1R ag: 11%; PTHR1 agonist: -9%; GLP-1R inv ag: 11µM*; HEK293 tox: 0%

How did Cn1cc(CN(C(=O)Nc2ccccc2)C2CCCCC2)c2ccccc21 do in these assays?
GLP1R ag: -4%; PTHR1 agonist: -1%; GLP-1R inv ag: 10µM*; HEK293 tox: inconclusive

What do the screens show for `O=C(CN1CCOCC1)Nc1cccc(C(=O)Nc2cccc(C(F)(F)F)c2)c1`?
GLP1R ag: -5%; PTHR1 agonist: -24%; GLP-1R inv ag: -23%; HEK293 tox: inconclusive

Results for Cc1ccc([C@H]2C[C@@H](n3cc(-c4ccc(F)cc4)nn3)[C@H](O)CN2CC2CCCCC2)cc1 ?
GLP1R ag: -1%; PTHR1 agonist: -13%; GLP-1R inv ag: -2%; HEK293 tox: 3%

Results for O=C(CSc1nc(Nc2ccccc2)nc(N2CCOCC2)n1)Nc1cccc([N+](=O)[O-])c1 ?
GLP1R ag: 7%; PTHR1 agonist: -23%; GLP-1R inv ag: 11µM*; HEK293 tox: 2%

How did CC1(C)CC(NS(=O)(=O)c2ccc3ccccc3c2)CC(C)(C)N1 do in these assays?
GLP1R ag: 4%; PTHR1 agonist: 21%; GLP-1R inv ag: 11µM*; HEK293 tox: 20%

What do the screens show for `Cc1cc(Br)cn2c(Cc3cccc(Cl)c3)c(-c3cccc(Cl)c3)nc12`?
GLP1R ag: 3%; PTHR1 agonist: -18%; GLP-1R inv ag: 10µM*; HEK293 tox: 4%

Results for CN1CCN(c2nc(-c3ccc(C(C)(C)C)cc3)nc3ccccc23)CC1 ?
GLP1R ag: -1%; PTHR1 agonist: -15%; GLP-1R inv ag: 8.9µM*; HEK293 tox: 7%

What do the screens show for `OCCNCc1cc(Br)ccc1OCc1ccc(Cl)cc1Cl`?
GLP1R ag: -27%; PTHR1 agonist: -3%[57.5 µM]; GLP-1R inv ag: 6.3µM*; HEK293 tox: inconclusive

How did COc1cccc(CNC(=O)CCc2c(C)c3cc4c(C)c(C)oc4cc3oc2=O)c1 do in these assays?
PTHR1 agonist: 2%; GLP-1R inv ag: -1%; HEK293 tox: 12%

How did O=C(CSc1cn(CC(=O)N2CCCC2)c2ccccc12)Nc1ccccc1C(F)(F)F do in these assays?
PTHR1 agonist: -26%; GLP-1R inv ag: inconclusive; HEK293 tox: 1%

What do the screens show for `O=C(Nc1ccc2snnc2c1)Nc1cccc2ccccc12`?
GLP1R ag: -17%; PTHR1 agonist: -18%[57.5 µM]; GLP-1R inv ag: 10µM*; HEK293 tox: inconclusive

What do the screens show for `CCNC(=O)c1ccccc1SCc1ccccc1`?
GLP1R ag: 3%; PTHR1 agonist: inactive; GLP-1R inv ag: -25%; HEK293 tox: 3%

How did CCCSc1nc(C)cc(C)c1S(=O)(=O)c1ccccc1C do in these assays?
GLP1R ag: 11%; PTHR1 agonist: inactive; GLP-1R inv ag: 8.9µM*; HEK293 tox: 85%

What do the screens show for `Cc1ccc(NC(=O)c2cc(C(C)(C)C)nn2Cc2ccccc2)cc1`?
GLP1R ag: -22%; PTHR1 agonist: -29%; GLP-1R inv ag: 4µM*; HEK293 tox: -20%

Results for Cc1cc(Br)cn2c(Cc3ccsc3)c(-c3cccc(Cl)c3)nc12 ?
GLP1R ag: 7%; PTHR1 agonist: -20%; GLP-1R inv ag: inconclusive; HEK293 tox: 3%

How did COc1ccc(CN(C)C(=O)CNC(=O)Cc2cccc3ccccc23)c(OC)c1OC do in these assays?
GLP1R ag: 27%; PTHR1 agonist: 0%; GLP-1R inv ag: 7%; HEK293 tox: 0%

Results for CCCOc1ccc(CSC(=N)N)cc1C(=O)OC ?
GLP1R ag: 9%; PTHR1 agonist: inactive; GLP-1R inv ag: inconclusive; HEK293 tox: -3%

How did Cc1ccc(NC(=O)c2c(NC(=O)c3ccc(F)cc3)sc3c2CCCC3)cc1C do in these assays?
PTHR1 agonist: inactive; GLP-1R inv ag: 11%; HEK293 tox: 2%

Results for Cc1ccc(S(=O)(=O)N2CCN(Cc3cc(=O)n4ccccc4n3)CC2)c(C)c1 ?
GLP1R ag: 0%; PTHR1 agonist: -68%; GLP-1R inv ag: -16%; HEK293 tox: 4%

What do the screens show for `CC(=O)c1ccc(NC(=O)CCc2c(C)nn(-c3ccc(N4CCCCC4)nn3)c2C)cc1`?
PTHR1 agonist: -18%; GLP-1R inv ag: 10%; HEK293 tox: 8%

How did CN(C)CCn1c2c(c(SCC(=O)Nc3cccc(C(F)(F)F)c3)nc1=O)CCCC2 do in these assays?
GLP1R ag: 7%; PTHR1 agonist: -9%; GLP-1R inv ag: 10µM*; HEK293 tox: -7%

How did COc1ccc(Nc2nc(N3CCCCC3)c3ccccc3n2)cc1 do in these assays?
GLP1R ag: -6%; PTHR1 agonist: -23%; GLP-1R inv ag: 5.6µM*; HEK293 tox: inconclusive

What do the screens show for `CCCCCNCC(=O)Nc1cccc(C(=O)Nc2cccc(C(F)(F)F)c2)c1`?
GLP1R ag: 12%; PTHR1 agonist: -29%; GLP-1R inv ag: 6.3µM*; HEK293 tox: inconclusive

Results for N#Cc1c[nH]n2c(NC3CCCC3)c(-c3cccc(Br)c3)nc12 ?
PTHR1 agonist: -9%; GLP-1R inv ag: 9%; HEK293 tox: 3%

Results for O=C(Nc1cc(F)ccc1F)c1ccc(CN2CC(=O)N3CCCCC3C2=O)cc1 (configuration not stated) ?
PTHR1 agonist: -1%; GLP-1R inv ag: -13%; HEK293 tox: -11%

Results for Cc1cccc(/C=C2/Sc3ccc(C(=O)NCCN4CCCC4)cc3NC2=O)c1 ?
GLP1R ag: 11%; PTHR1 agonist: -1%; GLP-1R inv ag: inconclusive; HEK293 tox: inconclusive

Results for CCOc1ccccc1C(=O)N[C@H](C(=O)Nc1nc2c(s1)CCCC2)C(C)C ?
GLP1R ag: 21%; PTHR1 agonist: inactive; GLP-1R inv ag: 10µM*; HEK293 tox: inconclusive
